Assay results from PubChem BioAssay AID1851 (National Center for Advancing Translational Sciences (NCATS), 2009).
Among all 16,000 compounds or so, about 5,800 (36%) were called active. About 23% were inconclusive and are not listed. Calls come from the whole dose curve; as a rule, active = well fitted curve in the direction sought with a large enough effect; inconclusive = small, poorly fitted or top-dose-only effect, or effect the other way; inactive = no such curve, though single readings can be large or run the other way. This is one part of the list.

What follows are molecules tested against Cytochrome P450 2C19 (Homo sapiens) (UniProt P33261) (assay: Cytochrome panel assay with activity outcomes). Conditions: recombinant CYP, pro-luciferin dealkylation, luminescence, p450-cyp2c19; series mostly up to 57.1 µM.
Chain of Cytochrome P450 2C19 (Homo sapiens) (P33261 whole entry, looked up): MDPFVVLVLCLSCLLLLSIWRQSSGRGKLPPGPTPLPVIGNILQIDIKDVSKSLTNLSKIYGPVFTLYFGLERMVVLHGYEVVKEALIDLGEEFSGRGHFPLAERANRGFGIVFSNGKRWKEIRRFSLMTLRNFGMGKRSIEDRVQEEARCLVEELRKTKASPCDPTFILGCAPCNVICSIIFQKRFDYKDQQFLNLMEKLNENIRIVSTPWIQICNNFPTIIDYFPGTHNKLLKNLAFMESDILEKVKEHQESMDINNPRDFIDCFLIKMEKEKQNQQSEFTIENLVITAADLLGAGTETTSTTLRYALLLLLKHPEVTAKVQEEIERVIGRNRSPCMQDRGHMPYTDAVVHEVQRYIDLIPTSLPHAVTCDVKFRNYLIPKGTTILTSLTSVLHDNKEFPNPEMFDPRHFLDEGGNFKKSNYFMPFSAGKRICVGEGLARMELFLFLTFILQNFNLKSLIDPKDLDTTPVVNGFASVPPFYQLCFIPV
% is set by controls: 0 for no effect and ±100 for the full control effect.

activity, negative = inhibition, inactive:
Oc1ccc2ccccc2c1C=NCc1c(O)ccc2ccccc12 -16.5% [at 11.4 µM], Nc1nc2c(c(=O)[nH]1)CN(c1ccc(S(N)(=O)=O)cc1)CN2 24.4% [at 11.4 µM], CSCC[C@@H]1NC(=O)C/C=C\[C@@H](C)COC(=O)[C@@H](C)COC1=O 30.8% [at 11.4 µM], O=C(O)Cc1cc(Cl)ccc1O 42.6% [at 11.4 µM], c1cc(NNc2cccc(-c3nn[nH]n3)c2)cc(-c2nn[nH]n2)c1 14.6% [at 11.4 µM]

AC50, active:
CC(=O)N1CCC2(CCCN(c3cccc(-c4ccccc4)c3)C2)CC1 15.8 µM, CCOC(=O)C1=C(C)NC2=C(C(=O)C(C(=O)OCC)C(c3ccc(OC)cc3)C2)C1c1ccccn1 (stereo not given) 20 µM, CCOC(=O)C1=C(CSc2nc(-c3ccccc3)ccc2C#N)OC(N)=C(C#N)C1c1ccc(OC)cc1 (stereo not given) 2.82 µM, CCOC(=O)c1cnc2cc(-c3ccc(C(C)(C)C)cc3)nn2c1N 0.562 µM, COc1ccc(NC(=O)NCc2cccn2C)c(OC)c1 6.31 µM, Cc1c(C)n(C(=O)CN2CCC(C)CC2)c2ccccc12 3.55 µM, O=c1cc(-c2ccccc2)oc2cc(O)cc(O)c12 0.794 µM, Cc1cc(O)c(C(C)C)cc1NC(=O)Nc1cccc2ccccc12 0.0501 µM, CC(C)(Oc1ccc(Cl)cc1)C(=O)Nc1cccnc1 2.51 µM, O=C(/C=C/c1cccc(Cl)c1)Nc1ccncc1 0.0708 µM, CCCC(=O)Nc1nnc(SCC(=O)NCc2cccs2)s1 14.1 µM, N#CCCn1c(=O)c(CCc2ccccc2)nc2cnc(Oc3cccc(Cl)c3)nc21 6.31 µM, CC1CCN(c2ccc(S(=O)(=O)Nc3cc(C(=O)O)cc(C(=O)O)c3)cc2[N+](=O)[O-])CC1 3.16 µM, CCCCC(=O)Nc1sc2c(c1C(=O)OCC)CCC(C=O)=C2Cl 14.1 µM, c1ccc(NN(Cc2cnccn2)c2ccccc2)cc1 2 µM, CCOc1ccc2[nH]c(=O)c(CN(CCc3ccccc3)C(=O)N3CCCC3)cc2c1 20 µM, Cc1ccc(C(=O)N/C(=C\c2ccc([N+](=O)[O-])cc2)C(=O)NCCc2ccccc2)cc1 2 µM, CCOC(=O)c1c(C)[nH]c(C)c1C(=O)COC(=O)c1cccc(S(=O)(=O)N(CC)CC)c1 0.447 µM, Cc1cccc(NC(=O)C2(c3ccc([N+](=O)[O-])cc3)CCCC2)c1 0.891 µM, Nc1cc(=O)nc(SCC(=O)Nc2cccc3ccccc23)n1CCc1ccccc1 14.1 µM, COc1ccc(CCn2c(=N)c(C(=O)NCc3ccco3)cc3c(=O)n4ccccc4nc32)cc1 11.2 µM, CC(Sc1nnc(C(C)N(C)C)n1-c1ccc(Cl)cc1)C(=O)Nc1ccc2c(c1)OCO2 (stereo not given) 22.4 µM, O=C(NCCNS(=O)(=O)c1ccccc1Cl)c1cc(OCC(F)(F)F)ccc1OCC(F)(F)F 14.1 µM, COc1cc(Cl)c(CC(=O)c2c[nH]c3ccccc23)cc1OC 1 µM, S=c1nc(-c2ccccc2)oc2c1CCCC2 15.8 µM, CCOc1ccc(C(=O)NC(=S)N(Cc2ccccc2)Cc2ccccc2)cc1 8.91 µM, O=C(Oc1ccccc1)N1CCC2(CC1)CN(c1ccncc1)C2 7.94 µM, CC(C)=CC(=O)OCC(=O)Nc1ncc(Cl)c(C)c1Cl 15.8 µM, CCOCCCn1cnc2c([nH]c3cc(OC)ccc32)c1=O 1.41 µM, Cc1ccc(S(=O)(=O)/C(C#N)=C/c2c(N3CC(C)OC(C)C3)nc3ccccn3c2=O)cc1 (stereo not given) 14.1 µM, C/C(=N/NC(=O)c1ccc(C)s1)c1cccc(NC(=O)COc2ccc(Cl)cc2C)c1 3.16 µM, Cc1ccc(NC(=O)Cn2nc([N+](=O)[O-])c(Br)c2C)cc1C 5.62 µM, CCCn1c(N)c(C(=O)CSc2nc(C)cs2)c(=O)n(C)c1=O 10 µM, Clc1ccc(-c2csc(N3CCC(c4ccccc4)C3)n2)cc1 (stereo not given) 10 µM, O=C(CSc1nnc(-c2ccco2)n1-c1ccccc1)NCc1ccco1 8.91 µM, O=C1c2cccc3c(Nc4ccccc4Cl)c([N+](=O)[O-])cc(c23)C(=O)N1CCO 3.98 µM, c1ccc(-c2c3ccccc3nc3[nH]c4ccccc4c23)cc1 10 µM, Cc1csc(NC(=O)CNS(=O)(=O)c2cccs2)n1 14.1 µM, Cc1cc(Cc2cc(Cc3cc(C)cc(C(C)(C)C)c3O)c(C)cc2C)c(O)c(C(C)(C)C)c1 1 µM, O=C(NCc1cccnc1)c1sc2cc(Cl)ccc2c1Cl 2 µM, O=C(COc1ccc(Cl)cc1)N1CCN(Cc2ccc3c(c2)OCO3)CC1 5.01 µM, COc1cccc(CSc2nnc(C(F)(F)F)n2Cc2ccc(F)cc2)c1 3.16 µM, O=C(Cc1ccccc1)N/N=C/c1ccccc1OCc1ccc(Cl)cc1 4.47 µM, CCS(=O)(=O)N1CCN(c2c(Cl)cccc2[N+](=O)[O-])CC1 10 µM, CCNC(=O)c1ccc(-n2nc(C)cc2-c2ccccc2)cc1 11.2 µM, CCOc1ccc(N2C(=O)C3C4C=CC(CC4)C3C2=O)c([N+](=O)[O-])c1 (stereo not given) 3.98 µM, O=C(c1ccccc1Nc1ccc(SC(F)F)cc1)N1CCCCC1 0.891 µM, CCn1c(SCC(=O)c2ccccc2)nnc1-c1cccs1 0.794 µM, CSC1=N/C(=C\c2ccc(Br)o2)C(=O)S1 10 µM, COC(=O)c1sccc1NC(=O)CSc1ccccc1NS(=O)(=O)c1ccc(Cl)cc1 0.794 µM, COc1cccc(Cn2c(=O)cnc3cnc(Oc4cccc(Cl)c4)nc32)c1 25.1 µM, COc1ccc(C(=O)CN(C(=O)c2ccc(Cl)cc2)N2C(=O)c3ccccc3C2=O)cc1 4.47 µM, Cc1ccccc1OCC(O)Cn1c2ccccc2c2ccccc21 (stereo not given) 0.631 µM, COc1ccc(-c2nc(-c3ccccc3)c(-c3cc([N+](=O)[O-])ccc3C)[nH]2)cc1O 8.91 µM, Cc1ccc(S(=O)(=O)N(CCCN2CCCC2=O)Cc2cc3c(C)ccc(C)c3[nH]c2=O)cc1 11.2 µM, COC(=O)C1CCC(C)(C(=O)Nc2ccccc2)C1(C)C (stereo not given) 3.55 µM, FC(F)(F)c1ccccc1-c1ccc2ncnc(NCc3cccs3)c2c1 3.16 µM

AC50, inactive:
CNc1ccnc(-c2ccccc2CN(C)C)n1, O=C(O)C1=CCNCC1, COc1ccc(-n2c(C)n[nH]c2=O)cc1OC, COC(=O)CN(c1ccccn1)S(=O)(=O)c1ccccc1, CC(C)(Oc1ccc(CCNC(=O)c2ccc(Cl)cc2)cc1)C(=O)O, COCCNc1ncnc2ccc(-c3cccc(NS(C)(=O)=O)c3)cc12, NS(=O)(=O)c1cc(C(=O)O)cc(N2CCCC2)c1Oc1ccccc1, C#CCN(C)Cc1ccccc1, NS(=O)(=O)c1cc2c(cc1Cl)N[C@@H](C(Cl)Cl)NS2(=O)=O, N#C/C(=C\c1ccc(O)c(O)c1)C(=O)NCCc1ccccc1, Cc1ccc(C)c(OCCCC(C)(C)C(=O)O)c1, CN1CCc2c(c3c(n2C)CCN(C)[C@H]3c2ccccc2F)[C@@H]1c1ccccc1F, COc1cccc(Cn2c(=O)c(-c3cccs3)nc3cnc(OCc4ccccc4)nc32)c1, CCN(CC)CCOC(=O)C(c1ccccc1)c1ccccc1, Cc1nn(-c2ccccc2)c(N2CCCCC2)c1/C=N/O, COc1cc(OC)c(C2N(c3cc(C)on3)C(=O)C3CCCN32)cc1OC (stereo not given), COc1ccc(-c2nc3cnc(N4CCN(C)CC4)nc3n(Cc3ccc(F)cc3)c2=O)cc1, CCOc1ccc(/C(O)=C2/C(=O)C(=O)N(CC3CCCO3)C2c2ccc(C)o2)cc1 (stereo not given), O=C(c1cc(C(F)(F)F)cc(C(F)(F)F)c1)N1CCC2(CC1)CN(c1ccccc1)C2, O=C(Oc1ccccc1)N1CCC2(CC1)CCN(c1ccncc1)CC2, CCn1ncc(/C=C/C(=O)NCc2cn(C)nc2C)c1C, CN=C1S/C(=C\c2ccc(Sc3ccc(Cl)cc3)o2)C(=O)N1C, CCNc1ncc2nc(-c3ccc(OC)cc3)c(=O)n(Cc3ccc(F)cc3)c2n1, NC(=O)N/N=C\c1ccc([N+](=O)[O-])o1, CC(=O)N(CC(O)CN(C(C)=O)c1c(I)c(C(=O)NC[C@@H](O)CO)c(I)c(C(=O)NC[C@@H](O)CO)c1I)c1c(I)c(C(=O)NC[C@@H](O)CO)c(I)c(C(=O)NC[C@@H](O)CO)c1I, C=CCSC[C@@H]1Nc2cc(Cl)c(S(N)(=O)=O)cc2S(=O)(=O)N1, COC(=O)[C@H]1C[C@@H]1[C@H](NC(=O)c1cccnc1)c1ccccc1, c1ccc(C(c2ccccc2)N2CCCC3(CCNCC3)C2)cc1, N#Cc1cccc(NC(=O)N2CCCC3(CCN(C(=O)c4cc(C(F)(F)F)cc(C(F)(F)F)c4)CC3)C2)c1, O=c1cc(-c2ccccc2)oc2cc(O)c(O)c(O)c12, COc1ccc(-c2nc3cnc(N4CCN(C)CC4)nc3n(C3CC3)c2=O)cc1, O=C1OC2CC3CC1CC(O)(C3)C2 (stereo not given), CCCS(=O)(=O)N1CCCC(C(=O)NCCCOC(C)C)C1 (stereo not given), c1ccc(CN(CC2=NCCN2)c2ccccc2)cc1, COC(=O)N1CCC[C@@]2(CCN(C(=O)Nc3ccccc3)C2)C1, Cn1c(-c2ccccc2)cnc1N, CCc1ccc(NC(=O)CSc2nc3cc(C(=O)OC)ccc3c(=O)n2Cc2ccco2)cc1, O=C(Oc1ccccc1)N1CCC2(CC1)CN(c1ncccn1)C2
